These results are taken from PubChem BioAssay (NCI).

Common to all, as to test: NCI-60 one-dose screen, 48 h (100 = growth as untreated, 0 = no growth, -100 = all killed)
What all share (details): 10 µM unless noted

The test system of assay [1] is NCI-H23 lung.
Assay [2] has as its system NCI-H226 lung.
For assay [3], the system named is NCI-H322M lung.
Assay [4] concerns HOP-62 NSCLC.
Assay [5] relates to HOP-92 NSCLC.
For assay [6], the system named is NCI-H522 lung.
Assay [7] relates to 786-0 renal.
For assay [8], the system named is COLO 205 colon.
For assay [9], the system named is DU-145 prostate.
The subject of assay [10] is K-562 leukemia.
In assay [11] the test system is MALME-3M melanoma.
Assay [12] relates to MDA-MB-231 breast.
Assay [13] concerns RXF 393 renal.
Assay [14] concerns SF-268 CNS.
The subject of assay [15] is SF-295 CNS.
Assay [16] has as its system SF-539 CNS.
The subject of assay [17] is M14 melanoma.
The subject of assay [18] is NCI-H460 lung.
Assay [19] relates to A549/ATCC NSCLC.
For assay [20], the system named is UACC-257 melanoma.

The panel holds about 83,000 compounds, 20% with a hit somewhere; the sample as a whole holds those more often.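 Growth was measured after 48 h exposure to one concentration of compound in 96-well plates. Values under 10 count as active.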 Unmarked numbers belong to inactive results. The source made the active and inactive calls.

In the case of `O=C1Nc2ccc(Br)cc2C1=O`, the growth is 97.5% in assay [1]; 93.3% in assay [2]; 102% in assay [3]; 100% in assay [4]; 103% in assay [5]; 99.8% in assay [6]. The growth is 109% in [7]; 106% in [8]; 99.5% in assay [9]; 87.2% in assay [10]; 102% in [11]; 96.7% in assay [12]. The growth in assay [13] was 119%; in assay [14], 93.6%; in assay [15] it was 99.1%; in assay [16] it was 98.3%; in assay [17] it was 98.4%.

For the compound `CC(C)Nc1ccc(Nc2ccc(NC(C)C)cc2)cc1`, the growth is 25.9% in assay [1]; 51.8% in [2]; 84.6% in assay [3]; 24.7% in [18]; 72.6% in assay [5]; 35.2% in assay [6]. The growth in assay [19] is 40.9%; in assay [7], 66%; in [8] it was 25.8%; in [9], 63.1%; in assay [10], 24.6%; in assay [11] it was 35.8%. In addition, the growth is 33.3% in assay [12]; 77.5% in assay [13]; 63.5% in assay [14]; 67.6% in assay [15]; 23.7% in assay [20]; 72% in assay [17].

For `CC(=O)Nc1ccc(C(=O)CCl)cc1`, the growth in assay [1] is 86.4%; in assay [2] it was 92.6%; in [3] it was 95.5%; in assay [4] it was 94%; in assay [5], 62%; in [6], -65.4% (active). Besides, the growth in assay [19] is 98.7%; in assay [7], 16.9%; in assay [8], 3.3% (active); in assay [9] it was 66%; in assay [10], 1.75% (active); in assay [11], -53.9% (active). Also, the growth was 83.2% in assay [13]; 81.2% in [14]; 102% in assay [15]; 56.1% in [16]; 86% in assay [20].

With `O=[N+]([O-])c1ccc(C(Br)c2ccc([N+](=O)[O-])cc2)cc1`, the growth in assay [1] was 79.5%; in [2], 99.6%; in assay [3], 114%; in [18] it was 102%; in assay [5], 86.1%; in assay [6] it was -40.3% (active). In addition, the growth in assay [19] is 100%; in assay [7] it was 108%; in assay [8], 88.3%; in [9], 111%; in assay [10] it was 25.4%; in [11] it was 101%. The growth in [12] was 93.8%; in assay [13], 117%; in assay [14] it was 84.8%; in assay [15], 80.6%; in [16], 110%; in assay [20] it was 98.1%. For the same compound, the growth in assay [17] was 22.6%.

With `CCOC(=O)/C(=C\c1ccc2ccccc2c1)P(=O)(OCC)OCC`, the growth in assay [1] is 41.1%; in [2], 55.7%; in assay [3], 70%; in assay [4] it was 40.6%; in [5], 40.7%; in assay [6] it was -31.7% (active). The growth in assay [19] is 55.8%; in assay [7], 11.6%; in assay [8], 42.2%; in assay [10] it was 11.8%; in assay [11], 72.1%; in assay [12], 16.3%. Also, the growth is -23.4% (active) in assay [13]; 42.6% in assay [14]; 60.1% in assay [15]; 28.9% in assay [16]; 63.8% in assay [20]; 31.7% in assay [17].

For the compound `CN=C(N)N/N=C(\C)c1ccc2c(c1)Cc1ccccc1-2`, the growth in [1] is 10.7%; in [2] it was -39.1% (active); in assay [3], -85% (active); in assay [4] it was -73.3% (active); in [6], 12.2%; in assay [19], -66.4% (active). In addition, the growth in [7] is -77.9% (active); in assay [8], -100% (active); in [9], -85.9% (active); in assay [10], -81.5% (active); in assay [11], -85% (active); in assay [12], -67.5% (active). Also, the growth is -28.4% (active) in [13]; -44.2% (active) in assay [14]; -51.9% (active) in assay [15]; -70.3% (active) in assay [20]; -96.1% (active) in assay [17].

Turning to `CN1CSC(=S)N(Cc2ccccc2)C1`, the growth in assay [1] is 83.9%; in [2], 104%; in assay [3] it was 102%; in [4] it was 108%; in assay [5], 69.4%; in [6] it was -25.6% (active). For the same compound, the growth is 107% in assay [19]; 100% in [7]; 113% in assay [8]; 110% in assay [9]; 49.9% in [10]; 99.3% in [11]. Also, the growth in assay [12] is 90.7%; in [13], 83.1%; in assay [14], 105%; in assay [15], 106%; in assay [20], 84.3%; in assay [17] it was 92%.

On to `CCCCCCCCCCCCCCCC[N+]1(C)CCCC1c1cccnc1` (configuration not stated), for which the growth in [1] was 25.3%; in [2] it was 41.4%; in assay [4], 53.7%; in assay [18] it was 23.6%; in assay [5], 5.98% (active); in assay [6] it was 41.2%. Moreover, the growth was 41.8% in [19]; 52.7% in [7]; -21.7% (active) in assay [8]; 52.1% in assay [9]; 36.3% in [10]; 64.7% in [11]. For the same compound, the growth in assay [12] was 30.8%; in assay [13], 45.3%; in assay [14] it was 29.6%; in assay [15], 42.2%; in assay [16], 33.3%; in assay [20], 75.9%. Besides, in [17], the growth was 17.9%.

In the case of `CCCCCCCCc1cc(Cl)c(O)c(Cl)c1`, the growth in assay [1] was 103%; in [2] it was 104%; in [4] it was 105%; in [18], 109%; in assay [5], 99.5%; in assay [6] it was 97.6%. Besides, the growth in assay [19] is 98.5%; in assay [7], 108%; in assay [8] it was 108%; in assay [9] it was 103%; in assay [10] it was 104%; in assay [11], 100%. Also, the growth in assay [12] was 103%; in assay [13], 113%; in assay [14], 98.5%; in assay [15], 113%; in assay [16], 99.5%; in [20], 104%. For the same compound, the growth in assay [17] is 107%.
